Measured values from ChEMBL document CHEMBL3433997, “St. Jude Leishmania screening dataset” (2016).

Key:
Format in all cases: functional
[1] = biological target: Solute carrier family 2, facilitated glucose transporter member 1 (Homo sapiens) (UniProt P11166); assay: ST_JUDE_LEISH: Cytotoxicity at 2uM final concentration against transgenic Leishmania Mexicana promastigotes LmGLUT1 that are glucose transport deficient and complemented with the human glucose transporter GLUT1. Activity is measured by DNA content using SYBR green in vitro
[2] = biological target: Hexose transporter 1 (Plasmodium falciparum) (UniProt O97467); assay: ST_JUDE_LEISH: Cytotoxicity at 2uM final concentration against transgenic Leishmania Mexicana promastigotes LmPfHT that are glucose transport deficient and complemented with the Plasmodium falciparum hexose transporter. Activity is measured by DNA content using SYBR green in vitro
[3] = biological target: Glucose transporter (Leishmania mexicana) (UniProt O61059); assay: ST_JUDE_LEISH: Cytotoxicity at 2uM final concentration against transgenic Leishmania Mexicana promastigotes LmGT2 that are glucose transport deficient and complemented with the L. Mexicana glucose transporter 2. Activity is measured by DNA content using SYBR green in vitro

Sequence of Solute carrier family 2, facilitated glucose transporter member 1 (Homo sapiens) (P11166 whole entry): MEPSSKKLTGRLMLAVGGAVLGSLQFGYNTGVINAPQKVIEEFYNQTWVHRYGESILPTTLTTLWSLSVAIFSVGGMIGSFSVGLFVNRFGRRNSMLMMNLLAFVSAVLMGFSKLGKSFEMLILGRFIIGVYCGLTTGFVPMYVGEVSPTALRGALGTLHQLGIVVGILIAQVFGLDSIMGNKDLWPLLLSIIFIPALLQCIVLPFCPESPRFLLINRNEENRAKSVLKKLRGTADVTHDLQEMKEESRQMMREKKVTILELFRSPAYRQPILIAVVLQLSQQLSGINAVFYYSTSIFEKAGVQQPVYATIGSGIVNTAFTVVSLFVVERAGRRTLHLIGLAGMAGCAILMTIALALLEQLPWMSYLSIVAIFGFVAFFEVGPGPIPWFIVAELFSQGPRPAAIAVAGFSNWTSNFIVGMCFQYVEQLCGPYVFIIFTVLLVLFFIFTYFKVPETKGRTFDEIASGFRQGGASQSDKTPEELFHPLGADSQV

| SMILES | inhibition [1] [%] | inhibition [2] [%] | inhibition [3] [%] |
| --- | --- | --- | --- |
| Cc1noc(C)c1-c1cccc(CNCc2cccc(-c3ccc(-c4nc5ccccc5[nH]4)cc3)c2)c1 | 0.58 | -1.28 | -1.53 |
| Cc1ccc(C)c(Cn2ccc3nc(Cl)nc(Cl)c32)c1 | 7.99 | 5.11 | 0.45 |
| Cc1ccc(C)c(CC(=O)N2CCC(n3c(C)nc4ccc(F)cc43)CC2)c1 | 4.03 | 3.03 | 2.07 |
| Cc1cccc2nc(-c3ccc(-c4ccc(CNCCNC(=O)c5ccnn5C)cc4)s3)[nH]c12 | 9.45 | 9.43 | 8.36 |
| Clc1ccc2c(NCc3ccc4c(c3)OCO4)ccnc2c1 | 6 | 8.03 | 4.15 |
| O=C(Nc1cccc(CN2CCCN(Cc3ccc(F)cc3)CC2)c1)c1cc2ccccc2s1 | -2.26 | -1.55 | -0.88 |
| O=C(NC1CC1)c1cnc(N2CCC(Cc3ccccc3)CC2)c(Cl)c1 | 0.75 | -0.08 | -0.03 |
| Cc1ccc(F)c(NC(=O)c2c(-c3c(F)cccc3Cl)noc2C)c1 | -0.89 | 2.09 | 1.42 |
| O=C(/C=C/c1cccc(OC(F)(F)F)c1)NCCCCCN1CCC(c2c[nH]c3ccccc23)CC1 | 1.81 | 0.75 | -2.1 |
| O=C(/C=C/c1ccc(Cl)cc1)Nc1ccc2nc(CN3CCCC3)ccc2c1 | 5.3 | 6.73 | 5.54 |
| CC1CN(Cc2cccc(-c3ccc(-c4nc5cc(F)ccc5[nH]4)cc3)c2)CC(C)O1 (centres undefined) | 3.14 | 1.73 | 2.23 |
| Cn1nccc1C(=O)NCCNCc1ccc(-c2ccc(-c3nc4cc(C(F)(F)F)ccc4[nH]3)cc2)cc1 | 6.01 | 0.59 | 4.43 |
| Cc1c(C)n(C2CCCC2)c2ncnc(OC3CCN(CC(=O)NC4CC4)CC3)c12 | 9.5 | 6.34 | 7.75 |
| O=C(Nc1ccc(F)cc1)NC1CCN(c2ccnc3cc(Cl)ccc23)C1 (centres undefined) | -0.37 | -1.17 | -1.87 |
| Fc1ccc(Nc2nnc(CNC3CCN(Cc4ccc(Cl)c(Cl)c4)CC3)[nH]2)cc1 | 2.85 | 0.21 | -0.83 |
| NC1CCN(c2nc(NCCCc3ccc(O)cc3)nc(NCc3ccccc3-c3ccccc3)n2)CC1 | 0.77 | 0.01 | 1.09 |
| O=C(Nc1cccc(CN2CCN(C(=O)c3ccccc3)CC2)c1)c1cccs1 | 4.55 | 2.87 | 3.92 |

| SMILES | inhibition [1] [%] | inhibition [2] [%] | inhibition [3] [%] |
| --- | --- | --- | --- |
| N#Cc1ccc(-c2ccc(C(=O)NC3CCN(CCN4CCc5c(cccc5C(F)(F)F)C4)CC3)cc2)cc1 | -0.45 | -0.02 | 1.46 |
| CCN(CCCN1CCCCC1)c1cc(C)nc(Nc2ccc(C)cc2C)n1 | 1.88 | 1.53 | 2.76 |
| COc1ccc2ncc(F)c(CCN3CC(O)C(CNCc4ccc(F)cc4)C3)c2n1 (centres undefined) | 3.37 | 3.9 | 2.68 |
| O=C(NCCCCN1CC=C(c2ccc3c(c2OCc2ccccc2)CCCC3)CC1)c1ccc(-c2ccc(C(F)(F)F)cc2)cc1 | -1.51 | -1.29 | -2.15 |
| CN(C)CCCNc1nccc(N(C)c2ccc(NC(=O)Nc3cc(C(F)(F)F)ccc3F)cc2)n1 | 1.93 | -0.78 | -0.59 |
| COc1ccc(Cl)cc1N1CCN(CCCNC(=O)c2ccc(-c3nc4c(C)cccc4[nH]3)s2)CC1 | 1.19 | -0.51 | -1.08 |
| COc1ccc(C)c(Nc2ccnc(Nc3ccc(-c4cnc[nH]4)cc3)n2)c1 | 2.85 | 2.37 | 3.29 |
| CC(=O)Nc1ncc(C(=O)Nc2cccc(-c3ccc(-c4nc5ccccc5[nH]4)cc3)c2)s1 | 1.69 | 1.26 | 1.08 |
| COc1ccc2nccc(N3CCN(CCNCc4ccc5c(n4)NC(=O)CO5)CC3)c2c1 | 8.8 | 8.24 | 8.99 |
| CCN(CC)c1ccc(NC(=S)NC2CCN(CCCCCNC(=O)/C=C/c3ccc(Cl)c(Cl)c3)CC2)cc1 | 5.28 | 6.72 | 6.22 |
| CC(C)(C)c1cc([N+](=O)[O-])cc(C(=O)Nc2ccccc2C(F)(F)F)c1O | 0.47 | -0.82 | -1.86 |
| CN(C)c1ccc(C2(c3ccccc3)N=C(N)N(CCCc3ccccc3)C2=O)cc1 (centres undefined) | 3.64 | 3.4 | 0.65 |
| COc1cccc(CNC(=O)[C@H]2CNCCN2C(=O)CCCc2ccccc2)c1 | 3.03 | -0.14 | 5.01 |
| CN1CCN(c2cc(NC(=O)Nc3cccc(Cl)c3Cl)ccc2Cl)CC1 | -2.56 | -2.86 | -2.68 |
| COCCn1ccc2c3c(N)nc(N)nc3ccc21 | 0.38 | 3.61 | 2.26 |
| COCCNCc1ccc(-c2cccc(CNc3ccc(OC)cc3)c2)cc1 | 11.3 | 8.16 | 5.16 |
